Test results: PubChem BioAssay AID651965 (National Center for Advancing Translational Sciences (NCATS), 2013)
Screen size: about 340,000 compounds; about 6,400 (1.9%) were called active. Another 4% or so got no clear call; they are omitted. The call rests on the fitted dose curve; in most records, active means well fitted falling curve with a large enough effect; inconclusive means small, poorly fitted or top-dose-only effect; inactive means no such curve, though single readings can be large or run the other way. Only a selection was taken, and actives are over-represented in it overall.

target: ATP-dependent Clp protease proteolytic subunit (Bacillus subtilis (strain 168)) (UniProt P80244); assay: qHTS Assay for Activators of ClpP; further: the source files actives as falling curves though it sought activators and does not explain the sign; nearly all actives have a fitted effect of over 65% in size; conditions: purified B. subtilis ClpP, FRET peptide cleavage, 20 min; series mostly up to 57.5 µM; activity change, negative = active: at the top concentration
Sequence (P80244 whole entry, looked up): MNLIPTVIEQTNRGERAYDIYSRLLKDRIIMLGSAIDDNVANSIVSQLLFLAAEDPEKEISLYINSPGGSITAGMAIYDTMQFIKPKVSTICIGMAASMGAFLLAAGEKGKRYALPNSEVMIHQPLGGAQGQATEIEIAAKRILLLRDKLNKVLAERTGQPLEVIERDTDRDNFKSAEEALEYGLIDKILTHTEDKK
Excerpt: The Clp protease proteolytic subunit (ClpP) is the core unit of the Clp complex belonging to the peptidase family S14 that hydrolyzes protein into small peptides in the presence of ATP and magnesium. It is ubiquitously expressed and is the major protease in bacteria. […] Unlike common antibiotics that simply interfere with the essential enzyme activity, ADEP binding activates the ClpP core in the absence of the regulatory Clp-ATPases leading to uncontrolled proteolysis and eventually cell death. Activators binding to the docking site on ClpP can also block formation of the ClpXP and ClpA/C-P holoenzyme complexes interfering with the normal biological functions of ClpP and thus have the potential to become new anti-microbials.
To identify activators of ClpP, a FRET based quenching reversal assay was developed using a purified B. subtilis ClpP and a decapeptide substrate (FRET-FV). The FRET-FV is tagged with a fluorescent molecule amino benzoic acid (donor) at the N-terminus and a nitrotyrosine quencher (acceptor) at the C-terminus. FRET-FV cleaves upon activation of ClpP with ADEP treatement and reverses the quenching effect of the nitrotyrosine causing an increase in fluorescence emission signal at 430nm. This assay was used to screen the Molecular Libraries Small Molecule Repository (MLSMR).
NIH Molecular Libraries Probe Production Centers Network [MLPCN]
NIH Chemical Genomics Center [NCGC]
Assay Submitter (PI): Michael Maurizi, National Cancer Institute
Two and a half microL/well of purified enzyme solution (final concentrations 10 microg/mL B. subtilis ClpP in 100 mM Tris/HCl pH8, 100 mM KCl, 0.05% low protease BSA, 2.5% glycerol, 0.01% Tween-20 buffer) was dispensed into 1536-well assay plates (Greiner, black solid, medium-binding plates) with Aurora Discovery BioRAPTR Flying Reagent Dispenser (FRD, Beckton-Dickenson). Compound solution (23 nL) was transferred to the assay plate using Kalypsys pin tool equipped with a 1536-pin tool. […] FRET signals at time 0 and after 20 min room temperature incubation were obtained using the PerkinElmer Envision plate reader with 320nm excitation and 430nm emission filters. Delta FRET value (Time 20 - Time 0) was calculated and normalized to the delta FRET value of positive control ADEP (5.8 microM final concentration) and negative control DMSO and no enzyme wells.

Row | SMILES | Potency | activity change, negative = active
1 | ClCCN(CCCl)c1ccc(C=Nc2ccc(/C=C/c3ccnc4ccccc34)cc2)cc1 | – | -13.1% (inactive)
2 | O=c1[nH]c2ccccc2n1C1CCN(C(c2ccnc3ccccc23)c2nnnn2Cc2ccccc2)CC1 (centres undefined) | – | 1.32% (inactive)
3 | COc1ccc(-n2nnnc2C(c2cccc3ccccc23)N2CCC(n3c(=O)[nH]c4ccccc43)CC2)cc1 (centres undefined) | – | 0.35% (inactive)
4 | CC(=CCOc1ccc2ccc(=O)oc2c1)C1=CC(=O)C(C)(C)O1 | – | 4.52% (inactive)
5 | Cc1ccc(Cn2c(C)c3cnn(CC(=O)N4CCC5(CC4)OCCO5)c(=O)c3c2C)cc1 | – | -24.5% (inactive)
6 | CCOC(=O)c1c(N)n(Cc2ccccc2)c2nc3ccccc3nc12 | 28.2 µM (active) | –
7 | Cc1ncoc1C(=O)NCC1=C(c2cccc3ccccc23)C[C@@H]2CC[C@H]1N2Cc1ccco1 | – | 1.72% (inactive)
8 | COC(=O)C[C@H]1CC[C@H]2NC[C@@H](O)COC[C@@H]2O1 | – | -0.23% (inactive)
9 | O=C(c1cc2nc(-c3ccccc3)cc(-c3ccccc3)n2n1)N1CCC2(CC1)OCCO2 | 35.5 µM (active) | –
10 | COC(=O)C1=C(c2ccccc2)C[C@@H]2CC[C@H]1N2C(=O)NCc1ccco1 | – | 0.913% (inactive)
11 | CN(C)C(=O)Oc1ccc(OCc2cccc[n+]2C)cc1 | – | 0.542% (inactive)
12 | COc1cc(C(=O)N2Cc3ccc(Br)cc3-n3nncc3C2)cc(OC)c1OC | – | -0.434% (inactive)
13 | CN(C)C(=O)Oc1ccc2c(c1)O/C(=C\c1ccccc1)C2=O | – | -10.7% (inactive)
14 | CC1C(=O)OC2CCN3CC=C(COC(=O)C(C)(O)C1(C)O)C23 (centres undefined) | – | 1.37% (inactive)
15 | O=C(Nc1ccc(Cl)cc1C(=O)c1ccccc1)c1cc(Cl)cc(Cl)c1 | – | 0.79% (inactive)
16 | Cc1ccc(-c2cc(C(=O)N3CCC4(CC3)OCCO4)no2)cc1 | – | -4.99% (inactive)
17 | COc1cccc(C(c2nnnn2-c2ccc3c(c2)OCCO3)N2CCC3(CC2)C(=O)NCN3c2ccccc2)c1OC (centres undefined) | – | -2.09% (inactive)
18 | CCn1cc(CN2CCCC(C(=O)c3cccc(C(F)(F)F)c3)C2)cn1 (centres undefined) | – | -2.07% (inactive)
19 | O=c1c2ccccc2[nH]c(=S)n1-c1cccc(Cl)c1 | – | -18.2% (inactive)
20 | O=C(NC1CCCCC1)N1Cc2cc(N3CCCCC3)ccc2-n2nncc2C1 | – | -3.37% (inactive)
21 | Cc1nc2nc(C)c(CCC(=O)N3CCC4(CC3)OCCO4)c(C)n2n1 | – | -4.83% (inactive)
22 | O=C(CCCn1c(=O)[nH]c2cc(Cl)ccc2c1=O)N1CCC2(CC1)OCCO2 | 28.2 µM (active) | –

Row | SMILES | Potency | activity change, negative = active
23 | CC(=O)NCC1=C(c2ccc3ccccc3c2)C[C@@H]2CC[C@H]1N2Cc1ccco1 | – | -3.56% (inactive)
24 | c1cc2c(cc1C1OCC3C(c4ccc5c(c4)OCO5)OCC13)OCO2 (centres undefined) | – | 0.351% (inactive)
25 | CCN(CC)CCOC(=O)c1cc2cc(COC)ccc2o1 | 28.2 µM (active) | –
26 | O=C(c1cc(-c2ccncc2)nc2ccccc12)N1CCC2(CC1)OCCO2 | 28.2 µM (active) | –
27 | Cc1cccc(-n2c(C)nc3cc(C(=O)N4CCC5(CC4)OCCO5)ccc32)c1 | – | 0.319% (inactive)
28 | O=C(c1ccccc1[N+](=O)[O-])N1CCC2(CC1)OCCO2 | – | 1.83% (inactive)
29 | CCC(C)(O)C(=O)OC1C(=O)OC2CC3C(C)=CC(=O)C(O)C3(C)C3C4(O)OCC23C1C(C)C4O (centres undefined) | – | -2.2% (inactive)
30 | O=c1[nH]c2ccccc2n1C1CCN(C(c2ccccc2)c2nnnn2Cc2ccccc2)CC1 (centres undefined) | – | 1.83% (inactive)
31 | CCOC(=O)[C@]12Cc3ccccc3[C@H]1N(C1CCCCC1)C(=O)c1cc(OC)ccc12 | – | -3.18% (inactive)
32 | CCOC(=O)c1c(-c2ccccc2)oc2ccc(OC(=O)N(C)C)cc12 | 3.16 µM (active) | –
33 | c1ccc(N2Cc3ccccc3-n3nncc3C2)nc1 | – | 0.135% (inactive)
34 | CCOC(=O)[C@]12Cc3cc(OC)ccc3[C@H]1N(C(C)C)C(=O)c1ccccc12 | – | 1.13% (inactive)
35 | COc1ccc(C2C=C(C)Oc3c2c(=O)oc2ccccc32)cc1OC (centres undefined) | – | -6.26% (inactive)
36 | O=C(c1cc(S(=O)(=O)N2CCOCC2)ccc1F)N1CCC2(CC1)OCCO2 | – | 0.465% (inactive)
37 | CCN1CCN(C(=O)Cc2coc3cc(C)cc(C)c23)CC1 | – | -1.96% (inactive)
38 | COc1cc([C@@H]2c3cc4c(cc3[C@H](OC(C)=O)[C@H]3COC(=O)[C@H]23)OCO4)cc(OC)c1OC | – | -0.0541% (inactive)
39 | COc1ccc(S(=O)(=O)NCc2ccc(C(=O)N3CCC4(CC3)OCCO4)cc2)cc1 | – | 0.386% (inactive)
40 | COC(=O)C1=C(c2ccc(OCc3ccccc3)cc2)C[C@@H]2CC[C@H]1N2C(=O)NCc1cccc(F)c1 | – | -7.83% (inactive)
41 | COc1ccc(NC(=O)N2CCC3(CC2)OCCO3)c(OC)c1 | – | 0.147% (inactive)
42 | O=P(OC1=CCCCC1)(c1ccccc1)c1ccccc1 | – | -2.65% (inactive)
43 | CC(=O)OC1C2(CC3N4C(=O)C5(CO)SSC4(CC31O)C(=O)N5C)OC(C)C(C)(C)C2=O (centres undefined) | – | -1.51% (inactive)
44 | COC(=O)C1=C(c2ccc(OCc3ccccc3)cc2)C[C@@H]2CC[C@H]1N2C(=O)NCc1ccc(Cl)cc1 | – | -5.51% (inactive)

Row | SMILES | Potency | activity change, negative = active
45 | CC/C(=N\NC(=O)c1ccccc1O)c1c(O)n(Cc2ccccc2)c(=O)[nH]c1=O | – | -20.7% (inactive)
46 | Cc1cc(OCc2cc(C(=O)O)oc2C)c2c3c(c(=O)oc2c1)CCCC3 | 28.2 µM (active) | –
47 | Fc1ccc(C2N3CCCN23)cc1 (centres undefined) | 28.2 µM (active) | –
48 | CCOC(=O)c1cccc(C2=C(CNC(=O)c3ccncc3)[C@H]3CC[C@@H](C2)N3Cc2ccccc2)c1 | – | -2.63% (inactive)
49 | COc1cc(Cn2c(N)c(C(=O)NCc3ccco3)c3nc4ccccc4nc32)cc(OC)c1OC | 28.2 µM (active) | –
50 | S=C(NCCc1ccccc1)N1Cc2cc(N3CCOCC3)ccc2-n2nncc2C1 | – | -8.95% (inactive)
51 | C[C@H]1CN([C@@H](C)CO)C(=O)CCCn2nncc2CO[C@H]1CN(C)C(=O)Oc1ccccc1 | – | 1.9% (inactive)
52 | C[C@H]1CN([C@@H](C)CO)C(=O)CCCn2nncc2CO[C@H]1CN(C)C(=O)Oc1cccc2ccccc12 | – | 2.28% (inactive)
53 | CCOc1ccc(CNC(=O)c2cccc(Nc3nc4ccccc4n4nnnc34)c2)cc1OC | – | 1.78% (inactive)
54 | COC1C(O)C(C)OC(OC2CCC3(C=O)C(CCC4C3CCC3(C)C(C5=CC(=O)OC5)CCC43O)C2)C1O (centres undefined) | – | 0.46% (inactive)
55 | CCOC(=O)c1c(N)n(CCN2CCOCC2)c2nc3ccccc3nc12 | 25.1 µM (active) | –
56 | COC(=O)COc1cc(C)cc2oc(=O)c3c(c12)CCCC3 | – | -15.8% (inactive)
57 | CSCCC(c1nnnn1C(C)(C)C)N1CCC(n2c(=O)[nH]c3ccccc32)CC1 (centres undefined) | – | -3.84% (inactive)
58 | O=C(O)/C=C/c1ccc2c(c1)OCO2 | – | 4.44% (inactive)
59 | O=C(NCC1=C(c2ccc3ccccc3c2)C[C@@H]2CC[C@H]1N2Cc1ccco1)c1cccs1 | – | -4.42% (inactive)
60 | CN1CCN(C(=S)SCC(=O)Nc2ccc(Cl)cc2C(=O)c2ccccc2)CC1 | – | -6.56% (inactive)
61 | COc1ccc(NC(=O)N2Cc3ccccc3-n3nncc3C2)cc1 | – | -1.49% (inactive)
62 | CC(C(=O)Nc1ccc(Cl)cc1Cl)N1CC=C(c2ccccc2)CC1 (centres undefined) | 28.2 µM (active) | –
63 | COc1ccc(-c2nc(CS(=O)CC(=O)N3CCC4(CC3)OCCO4)c(C)o2)cc1 (centres undefined) | 31.6 µM (active) | –
64 | CCOc1ccc(-c2cc(C)n3nc(C(=O)Nc4ccc(C)c(C)c4)cc3n2)cc1 | 3.55 µM (active) | –
